This is part of a sample that, as a whole, favours compounds with a hit. Of some 83,000 tested, about 20% had one in any assay.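 Cell lines were cultured in 96-well plates, exposed to a single compound concentration, and assessed for percent growth 48 hours later.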 Calls of active or inactive are those of the source. The calls were made as follows: active = growth percent below 10; inactive = the rest.
Legend:
Assay in all cases: NCI-60 one-dose screen, 48 h (100 = growth as untreated, 0 = no growth, -100 = all killed)
Settings in all cases: 10 µM unless noted
NCI-H23 lung = system: NCI-H23 lung
NCI-H226 lung = system: NCI-H226 lung
HOP-62 NSCLC = system: HOP-62 NSCLC
NCI-H460 lung = system: NCI-H460 lung
HOP-92 NSCLC = system: HOP-92 NSCLC
NCI-H522 lung = system: NCI-H522 lung
A549/ATCC NSCLC = system: A549/ATCC NSCLC
786-0 renal = system: 786-0 renal
COLO 205 colon = system: COLO 205 colon
DU-145 prostate = system: DU-145 prostate
K-562 leukemia = system: K-562 leukemia
MALME-3M melanoma = system: MALME-3M melanoma
MDA-MB-231 breast = system: MDA-MB-231 breast
RXF 393 renal = system: RXF 393 renal
SF-268 CNS = system: SF-268 CNS
SF-295 CNS = system: SF-295 CNS
SF-539 CNS = system: SF-539 CNS
UACC-257 melanoma = system: UACC-257 melanoma
M14 melanoma = system: M14 melanoma
NCI-H322M lung = system: NCI-H322M lung

Measured: growth

CCCCNC(=O)CC1=C(C)/C(=C/c2[nH]c(-c3ccc[nH]3)cc2OC)N=C1C
active: NCI-H460 lung 7.8% | HOP-92 NSCLC -19.8% | K-562 leukemia 1.68% | UACC-257 melanoma 5.48% | M14 melanoma -43.1%
inactive: NCI-H23 lung 48.6% | NCI-H226 lung 36.7% | HOP-62 NSCLC 50.5% | NCI-H522 lung 17% | A549/ATCC NSCLC 12.4% | 786-0 renal 16.1% | COLO 205 colon 17.2% | DU-145 prostate 34.6% | MALME-3M melanoma 34% | MDA-MB-231 breast 13.5% | RXF 393 renal 59.4% | SF-268 CNS 27% | SF-295 CNS 14.6% | SF-539 CNS 27.8%

c1ccc2cc(C[n+]3ccn(CCCCCCCCCCn4cc[n+](Cc5ccc6ccccc6c5)c4)c3)ccc2c1
inactive: NCI-H226 lung 39.5% | NCI-H460 lung 11% | A549/ATCC NSCLC 18.5% | 786-0 renal 35.6% | DU-145 prostate 28.4% | MDA-MB-231 breast 16.5% | SF-268 CNS 13.7% | SF-295 CNS 16.5% | SF-539 CNS 10.4% | M14 melanoma 31.8%
active: NCI-H23 lung 5.67% | HOP-62 NSCLC -4.86% | HOP-92 NSCLC -23.6% | NCI-H522 lung -72.3% | COLO 205 colon -81.1% | K-562 leukemia 8.6% | MALME-3M melanoma -20.4% | RXF 393 renal 9.07% | UACC-257 melanoma -13.8%

C=C(C)[C@@H]1CC[C@]2(C(=O)O)CC[C@]3(C)[C@H](CC[C@@H]4[C@@]5(C)CCC(NC(=O)c6cccc(OC(C)=O)c6OC(C)=O)C(C)(C)[C@@H]5CC[C@]43C)[C@@H]12 (some centres not stated)
active: NCI-H23 lung 1.89% | NCI-H226 lung -17.4% | HOP-62 NSCLC -14.6% | NCI-H460 lung -39.4% | HOP-92 NSCLC -11% | NCI-H522 lung -11.4% | A549/ATCC NSCLC -6.31% | 786-0 renal -3.81% | COLO 205 colon -11.3% | MALME-3M melanoma -4.37% | RXF 393 renal -34.3% | SF-295 CNS -29.6% | SF-539 CNS -26.4% | UACC-257 melanoma 3.36% | M14 melanoma -16.2%
inactive: DU-145 prostate 21.3% | K-562 leukemia 10.7% | MDA-MB-231 breast 11.9% | SF-268 CNS 14.9%

COCCn1cc(-c2nc(-c3cc4cccnc4[nH]3)cs2)c2cc(OC)ccc21
active: NCI-H23 lung 8.67% | NCI-H460 lung 7.21% | HOP-92 NSCLC 4.04% | K-562 leukemia 6.65% | MDA-MB-231 breast 2.87%
inactive: NCI-H226 lung 28.8% | NCI-H322M lung 21.2% | HOP-62 NSCLC 13.4% | NCI-H522 lung 41.6% | A549/ATCC NSCLC 24.8% | 786-0 renal 28.5% | DU-145 prostate 40.9% | MALME-3M melanoma 73.9% | RXF 393 renal 23.2% | SF-268 CNS 44.9% | SF-295 CNS 14.6% | SF-539 CNS 30.8% | UACC-257 melanoma 30.6% | M14 melanoma 37.6%

O=C(O)c1ccc(-n2cc(/C=N/Nc3ccccc3)c(-c3ccc(F)cc3F)n2)cc1
inactive: NCI-H23 lung 71.5% | NCI-H226 lung 84.2% | HOP-62 NSCLC 40.2% | NCI-H460 lung 55.3% | HOP-92 NSCLC 83.5% | NCI-H522 lung 26.6% | A549/ATCC NSCLC 60% | 786-0 renal 71.5% | COLO 205 colon 108% | DU-145 prostate 49.2% | K-562 leukemia 18.6% | MALME-3M melanoma 70.4% | MDA-MB-231 breast 41% | RXF 393 renal 92.9% | SF-268 CNS 45.8% | SF-295 CNS 77.2% | SF-539 CNS 75.3% | UACC-257 melanoma 114% | M14 melanoma 41.8%

Nc1c(C(=O)Nc2ccncc2)sc2nc3c(cc12)C(O)CCC3 (configuration not stated)
inactive: NCI-H23 lung 93.3% | NCI-H226 lung 90.2% | NCI-H322M lung 84.1% | HOP-62 NSCLC 98.7% | NCI-H460 lung 102% | HOP-92 NSCLC 88.2% | NCI-H522 lung 78.8% | A549/ATCC NSCLC 91.9% | 786-0 renal 93.8% | DU-145 prostate 96.8% | K-562 leukemia 88.7% | MALME-3M melanoma 118% | MDA-MB-231 breast 96.8% | RXF 393 renal 107% | SF-268 CNS 95.1% | SF-295 CNS 106% | SF-539 CNS 96.2% | UACC-257 melanoma 96.3% | M14 melanoma 114%

O=C(Nc1ccc(Oc2cccc(F)c2)c(Cl)c1)c1cccnc1
inactive: NCI-H23 lung 44.9% | NCI-H226 lung 56.9% | HOP-62 NSCLC 34% | NCI-H460 lung 24.7% | HOP-92 NSCLC 63.4% | NCI-H522 lung 36.2% | A549/ATCC NSCLC 35.5% | 786-0 renal 40.9% | COLO 205 colon 22.7% | DU-145 prostate 21.8% | K-562 leukemia 16.2% | MALME-3M melanoma 47.2% | MDA-MB-231 breast 60.2% | RXF 393 renal 13.5% | SF-268 CNS 53.7% | SF-295 CNS 40.1% | UACC-257 melanoma 56.1% | M14 melanoma 15.9%
active: SF-539 CNS 4.06%

O=C1c2c(c3c4ccccc4[nH]c3c3ccc4ccccc4c23)C(=O)N1CCN1CCNCC1
active: NCI-H460 lung -69.2% | A549/ATCC NSCLC -21% | DU-145 prostate 8.13% | K-562 leukemia -41.5% | MDA-MB-231 breast -66.8% | M14 melanoma 6.23%
inactive: NCI-H23 lung 72.4% | NCI-H226 lung 76% | NCI-H322M lung 89.2% | HOP-62 NSCLC 61.3% | HOP-92 NSCLC 78.3% | NCI-H522 lung 66.2% | 786-0 renal 79.7% | MALME-3M melanoma 80.7% | RXF 393 renal 91.6% | SF-268 CNS 80.1% | SF-295 CNS 89.4% | SF-539 CNS 82.6% | UACC-257 melanoma 109%

Reference: PubChem BioAssay (NCI)
